Assay results reported in publication PMC5540273 (PLoS ONE, 2017).

Tests used:
Conditions in all cases: concentration: 1 μM, replicates: in singlicate; n = 1
ULK3 = system: ULK3
VEGFR2 = system: T1, VEGFR2
T1 construct: gene KDR

VPS34 = system: T2, VPS34
T2 construct: gene PIK3C3

VRK2 = system: VRK2
WEE1 = system: WEE1
WEE2 = system: WEE2
WNK1 = system: WNK1
WNK2 = system: WNK2
WNK3 = system: WNK3
WNK4 = system: WNK4
YANK1 = system: T3, YANK1
T3 construct: gene STK32A

YANK2 = system: T4, YANK2
T4 construct: gene STK32B

YANK3 = system: T5, YANK3
T5 construct: gene STK32C

YES = system: T6, YES
T6 construct: gene YES1

YSK1 = system: T7, YSK1
T7 construct: gene STK25

YSK4 = system: T8, YSK4
T8 construct: gene MAP3K19

ZAK = system: ZAK
ZAP70 = system: ZAP70
p38-alpha = system: T9, p38-alpha
T9 construct: gene MAPK14

p38-beta = system: T10, p38-beta
T10 construct: gene MAPK11
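Further: KINOMEscan kinase panel screen.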

| Structure (SMILES) | %Inh (ULK3) [%] | %Inh (VEGFR2) [%] | %Inh (VPS34) [%] | %Inh (VRK2) [%] | %Inh (WEE1) [%] | %Inh (WEE2) [%] | %Inh (WNK1) [%] | %Inh (WNK2) [%] | %Inh (WNK3) [%] | %Inh (WNK4) [%] | %Inh (YANK1) [%] | %Inh (YANK2) [%] | %Inh (YANK3) [%] | %Inh (YES) [%] | %Inh (YSK1) [%] | %Inh (YSK4) [%] | %Inh (ZAK) [%] | %Inh (ZAP70) [%] | %Inh (p38-alpha) [%] | %Inh (p38-beta) [%] |
| --- | --- | --- | --- | --- | --- | --- | --- | --- | --- | --- | --- | --- | --- | --- | --- | --- | --- | --- | --- | --- |
| Cc1cc(Nc2nc(-c3cccc(C)n3)nc3ccccc23)ccn1 [GW872411] | 0 | 0 | 0 | 40 | 1 | 2 | 0 | 0 | 0 | 0 | 0 | 0 | 0 | 0 | 0 | 0 | 0 | 0 | 20 | 0 |
| CCn1c(-c2ccoc2)nc2cnccc21 [SB-733887] | 11 | 65 | 0 | 8 | 4 | 0 | 15 | 18 | 19 | 0 | 0 | 4 | 27 | 0 | 12 | 49 | 34 | 0 | 0 | 0 |
| CN1C(=O)C(Nc2cc(Cl)c(O)c(Cl)c2)=C(c2ccc(Cl)cc2)C1=O [SB-404321] | 0 | 0 | 0 | 90.3 | 0 | 15 | 0 | 35 | 0 | 0 | 0 | 0 | 0 | 0 | 0 | 0 | 0 | 0 | 2 | 0 |
| CCc1ccc(-c2ccc3c(c2)-c2nn(C)cc2S(=O)(=O)N3C)cc1 | 0 | 0 | 0 | 14 | 21 | 0 | 6 | 0 | 0 | 0 | 0 | 12 | 0 | 0 | 0 | 0 | 0 | 0 | 0 | 12 |
| Nc1nc(N)c2nc(-c3ccccc3)[nH]c2n1 [SKF-12778] | 30 | 0 | 0 | 5 | 8 | 0 | 9 | 9 | 11 | 17 | 0 | 1 | 13 | 11 | 0 | 68 | 22 | 14 | 0 | 7 |
| Fc1cccc(CSc2nnc(-c3ccc4c(c3)CCO4)o2)c1 | 11 | 0 | 13 | 5 | 0 | 16 | 0 | 14 | 0 | 0 | 16 | 12 | 0 | 8 | 0 | 20 | 0 | 0 | 0 | 16 |
| Cc1nnc(-c2ccc(C)c(-c3ccc(C(=O)O)cc3)c2)o1 [GW608005] | 0 | 3 | 0 | 0 | 0 | 0 | 30 | 0 | 15 | 0 | 0 | 0 | 9 | 0 | 0 | 15 | 0 | 0 | 0 | 0 |
| OCCCNc1nccc(-c2c(-c3cccc(C(F)(F)F)c3)nn3cc(C(F)(F)F)ccc23)n1 [GW630813] | 0 | 3 | 0 | 18 | 0 | 0 | 0 | 0 | 33 | 85 | 0 | 0 | 0 | 0 | 1 | 2 | 0 | 0 | 99.4 | 30 |
